Compound activity (PubChem BioAssay)
Tgondii IFNg – inhibitors of Toxoplasma gondii growth with IFN-gamma; activity change, negative = inhibition, % (concentration not given with the values); hit rate 3.8% among 69,000; Toxoplasma gondii growth in IFN-gamma-treated host cells; active compounds read low; in the data active = activity change below about -70%, passing the limit was not always enough;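 note: host cells are HeLa cells infected with Toxoplasma gondii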
Of the large screens only hits and unclear results are named; the others gave an inactive call. This is one part of a sample in which hits are shown more often than they occur.

CCCNC(=O)c1cc2c(c3ccccc3n2CC2CC2)n1C	none
Cc1ccn(CCNc2cc(C3CCNCC3)nc(C)n2)n1	none
C=CCOCC1CN(Cc2cnn(C)c2)Cc2nccn2C1 (centres undefined)	none
CC(NCC(=O)Nc1cnccn1)c1ccccc1-n1cccn1 (centres undefined)	none
COc1cccc(OC(C)C(=O)NCc2cccc(-c3nn(C)cc3-c3ccncc3)c2)c1 (centres undefined)	Tgondii IFNg -114
CN(C)Cc1cn2c(n1)CN(C(=O)Cc1cccs1)CC2	none
COCCCNC(=O)c1cc(-c2cnc(N(C)C)nc2)cn1CC1CC1	none
Cc1ccc(NC(=O)CN2C(=O)CCc3cc(S(=O)(=O)N4CCCC4)ccc32)cc1	none
CN(C)CCOc1ccc(/C(=C(/CCCl)c2ccccc2)c2ccccc2)cc1	Tgondii IFNg -88.5
O=C1NCC2(CCCN(C(=O)c3cc(=O)[nH]c4ccc(F)cc34)C2)O1 (centres undefined)	none
CCOc1ccc(-c2nc(CN(c3ccc(OCC)cc3)S(=O)(=O)c3ccccc3)c(C)o2)cc1	none
CN(Cc1ccon1)c1ccc(-c2nc(Cc3ccccc3)no2)cn1	none
COc1ccc(C(=O)Nc2ccc(-c3nc(Cn4nc(C)cc4C)c(C)o3)cc2)cc1F	none
COC1C2CCC1N(S(=O)(=O)c1cccnc1)CCO2 (centres undefined)	none
c1ccc(-c2nnc(-c3nc(NCCc4cccs4)c4ccccc4n3)o2)cc1	none
COc1ccccc1Oc1ccccc1C(=O)O	none
COc1ccccc1C(=O)N1CCC2(CC1)Nc1cc(C)ccc1-n1cccc12	none
O=C(NCc1ccncc1)C1CC12CCN(C(=O)c1ccc(Cl)cc1)C2 (centres undefined)	none
Cc1cnccc1-c1cn(C)nc1-c1cccc(CNC(=O)Cc2cccnc2)c1	none
CC(C)c1cc(CNCC(=O)NCc2ccccc2F)no1	none
Cc1oc(C2CCN(C(=O)Cc3ccccc3F)CC2)nc1C(=O)N1CCCC1	none
COCc1ncc(CN2CCN(c3nc(C)cnc3C)CC2)cn1	none
CN(C)S(=O)(=O)c1ccc(CCC(=O)NC2CC(C)(C)Oc3ccccc32)cc1 (centres undefined)	none
CO[C@H]1CC(O[C@@H]2/C(C)=C/C[C@@H]3C[C@@H](C[C@]4(CC[C@H](C)[C@@H](C5CCCCC5)O4)O3)OC(=O)[C@@H]3C=C(C)/C(=N/O)[C@H]4OC/C(=C\C=C\[C@@H]2C)[C@]43O)O[C@@H](C)C1O (some centres undefined)	Tgondii IFNg -80
CCc1ccccc1S(=O)(=O)NCC(c1cccnc1)c1cn(C)c2ccccc12 (centres undefined)	Tgondii IFNg -83
CC(C)C(=O)N1CCC2(CC2C(=O)N(C)Cc2ccccn2)C1 (centres undefined)	none
COc1cccc(-n2c(=O)c(C(=O)NC3CCCCCC3)c(O)c3cccnc32)c1	Tgondii IFNg -113
Cc1ccc(NC(=O)CN2C(=O)CCc3cc(S(=O)(=O)N4CCC(C)CC4)ccc32)cc1N(C)C	none
COc1cccc(-c2noc(-c3c(O)c4cc(F)ccc4n(C)c3=O)n2)c1	none
O=C1CCCN1CC1CN(C(=O)c2ccccn2)Cc2nccn2C1 (centres undefined)	Tgondii IFNg -98.4
CCN(CC)C(=O)C1(Cc2cccc(-c3cccnc3)c2)CCN(S(=O)(=O)N(C)C)C1 (centres undefined)	none
CSc1ccc(CNC(=O)Cn2c(=O)cc(-c3nc(C)no3)c3ccccc32)cc1	none
COc1ccc(-c2cc3c(=O)n(Cc4nc(-c5ccccc5)oc4C)ccn3n2)cc1	none
CCCc1ncncc1C(=O)N1CCCC2(CNC(=O)O2)C1 (centres undefined)	none
Cc1cc(C)c(S(=O)(=O)NCCCn2ccnc2)c(C)c1	none
CN(C)C(=O)COCC1CN(Cc2ccncc2)Cc2ccnn2C1 (centres undefined)	none
CCN(CC)S(=O)(=O)c1ccc2c(c1)N(Cc1nc(-c3ccccc3C)oc1C)C(=O)CS2	Tgondii IFNg -77.5
O=C(NCc1ccco1)c1c(O)c2cccnc2n(-c2cccc(F)c2)c1=O	none
Cc1ccc2[nH]cc(CCN3CC(C(=O)NCCc4ccc(F)cc4)CC3=O)c2c1 (centres undefined)	none
O=C(NCc1ccco1)c1c(O)c2cccnc2n(-c2ccc(F)cc2)c1=O	Tgondii IFNg -79
CCCc1c(-c2nc(-c3ccc(C(C)(C)C)cc3)no2)cnn1-c1ccccc1	Tgondii IFNg -97
O=C(c1cnccn1)N1CCC2(CCN(CC3CC3)C2)CC1	none
CN(C)S(=O)(=O)c1ccc2c(c1)cc(C(=O)NCc1ccccc1Cl)n2Cc1ccncc1	Tgondii IFNg -95
Cc1ccccc1-c1nc(CN(C)S(=O)(=O)c2ccccc2)c(C)o1	none
CCOc1ccc(-c2nc3c(s2)CN(C(=O)Nc2cc(C)ccc2OC)CC3)cc1	Tgondii IFNg -104
Cc1ccccc1CNC(=O)c1cc2cc(S(=O)(=O)N(C)C)ccc2n1Cc1ccncc1	none
Cc1nc(-c2ccccc2)sc1C(=O)N1CCCc2ccccc21	none
Cc1nnsc1C(=O)Nc1ccc(-n2nc(C(F)(F)F)cc2C(F)(F)F)cc1	Tgondii IFNg -81
COc1cccc(-c2nc3cnccn3c2NCCC(=O)NC2CCN(C)CC2)c1	none
Cc1ncc(Sc2ccc(Cl)cc2)c(-c2ccc(Cl)cc2)n1	none
CS(=O)(=O)N1CCc2ccc(NC(=O)CN3Cc4ccccc4C3)cc21	none
CCc1ccc(S(=O)(=O)N2C[C@@H]3OCCN(Cc4cnn(C)c4)[C@H]3C2)cc1	none
COc1ccc(-c2nc(N3CCN(c4cccc(C)c4C)CC3)c3ccccc3n2)cc1	none
O=C(O)C1CC2(CCNCC2)CN1C(=O)CCCc1cn[nH]c1 (centres undefined)	none
N#Cc1cc2c(cc1C#N)N1CCCc3cccc(c31)O2	Tgondii IFNg -92
COc1ccc(N2CC(C(=O)NCc3ccccc3OC)CC2=O)cc1 (centres undefined)	none
CN(C)C(=O)CC1CC2(CCN(CC3CCOCC3)CC2)Oc2ccccc21 (centres undefined)	none
CN(C)CCN1CCC2(CCCN(C(=O)c3ccoc3)C2)CC1	none
COc1ccc(CNC(=O)c2nc3c(s2)CCN(C(C)=O)CC3)cc1	none
CN1CC(=O)N(c2cnn(C)c2)CC12CCN(C(=O)C1CCOCC1)C2 (centres undefined)	none
CN(C)S(=O)(=O)c1ccc2c(c1)cc(C(=O)NCCCN1CCCC1)n2Cc1ccccc1	Tgondii IFNg -96
c1ccc(CN2CCc3nc(N4CCCC4)nc(N4CCn5cnnc5C4)c3C2)cc1	none
CC(CCNC(=O)Cn1c2ccccc2c2cnn(C)c(=O)c21)N1CCCC1 (centres undefined)	none
Cc1ccccc1-n1nc(C)c(CN(C)Cc2n[nH]c3c2CCCC3)c1C	Tgondii IFNg -77.7
C=CCN1C(=O)CCC2C1CCN2C(=O)c1ccc2[nH]ccc2c1 (centres undefined)	none
O=C(c1nc2c(s1)CCCN2Cc1ccccc1)N1CCCC1	none
CCN(CC)CCOC(=O)c1ccc(N)cc1	none
CCOC(=O)C1(Cc2cccc(Cl)c2)CCCN(C(=O)Cc2cnc3ncnn3c2)C1 (centres undefined)	none
Cc1oc(-c2ccccc2)nc1CN1C(=O)C(O)(c2cccc(F)c2)c2ccccc21 (centres undefined)	Tgondii IFNg -105
COc1ccc(CN(C)C[C@H]2OCCCC[C@H](C)Oc3ccc(NC(=O)C4CCCCC4)cc3C(=O)N([C@@H](C)CO)C[C@@H]2C)cc1	none
COc1cc2ncnc(Nc3cccc(O)c3)c2cc1OC	none
CC(C)c1ccc2c(c1)CCC1[C@](C)(CN)CCC[C@]21C (some centres undefined)	none
COc1ccccc1-c1cc(C(=O)Nc2cccc(CCc3ccncc3)c2)[nH]n1	Tgondii IFNg -92
CSc1nc(N)n2nc(-c3cccs3)cc2n1	none
